Results filed as inconclusive are left out. Where a call stands in place of a potency, no number is given. Activity calls are given as the source filed them. Calls come from the whole dose curve; as a rule, active = well fitted inhibition curve with a large enough effect; inconclusive = small, poorly fitted or top-dose-only effect; inactive = no such curve, though single readings can be large or run the other way.
Experiments:
[1] = system: Zika virus NS2B-NS3 protease (unlinked complex); assay: Primary screen GU Rhodamine qHTS for Zika virus inhibitors: Unlinked NS2B-NS3 protease assay (AID 1347159); note: nearly all actives have a fitted effect of over 60% in size; note: potency is the fitted concentration of half-maximal effect
In short: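 Compounds, tested up to 114 microM, were incubated for 15 minutes with 25 nM unlinked NS2B-NS3 protease at pH 8.0. Cleavage of 1.5 microM Rhodamine110 substrate was then followed by fluorescence for 15 minutes.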

[2] = system: Zika virus NS2B-NS3 protease (linked construct); assay: Primary screen NINDS Rhodamine qHTS for Zika virus inhibitors (AID 1347160); note: nearly all actives have a fitted effect of over 55% in size
In short: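 Percent inhibition, normalized to uninhibited and enzyme-free controls, is fitted to a 4-parameter Hill equation. Fluorescence change comes from a 15-min cleavage of 1.5 microM bis-peptide Rhodamine110 substrate by 25 nM linked NS2B-NS3 at room temperature.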

**Q.** COc1ccc2nc(S(=O)(=O)Cc3ncc(C)c(OC)c3C)[nH]c2c1 was tested. Which Potency [1] did it give?
**A.** inactive

**Q.** What about the Potency [2] of the same molecule?
**A.** inactive

**Q.** With O=C1CCC(c2ccccc2)(C2CCN(Cc3ccc(I)cc3)CC2)C(=O)N1 (centres undefined) as the molecule, how does the Potency [1] read?
**A.** inactive

**Q.** What about the Potency [2] of the same molecule?
**A.** inactive

**Q.** With COc1cc2c(cc1OC)[C@@H]1[C@H](O)[C@@H](OC)C=C3CCN(C2)[C@H]31 as the molecule, how does the Potency [1] read?
**A.** inactive

**Q.** And the Potency [2]?
**A.** inactive

**Q.** Which results are given for OC/C=C/c1ccc(O[C@@H]2O[C@H](CO)[C@@H](O)[C@H](O)[C@H]2O)cc1?
**A.** Potency [1]: inactive; Potency [2]: inactive

**Q.** For C=C1C[C@]23C[C@H]1CC[C@H]2[C@@]12CC[C@H](O)[C@@](C)(C(=O)O1)[C@H]2[C@@H]3C(=O)O, which Potency [1] is on record?
**A.** inactive

**Q.** And the Potency [2]?
**A.** inactive

**Q.** What does the source list for COc1ccc(F)cc1-c1cc(NC(=O)[C@@H]2CCCNC2)ncc1Cl?
**A.** Potency [1]: inactive; Potency [2]: inactive

**Q.** C=C(CCC1=C(C)[C@H]2[C@H](CC3[C@@H]4CC=C5C[C@@H](O)C[C@@H](O)[C@]5(C)C4[C@H](O)C[C@@]32C)O1)CO[C@@H]1O[C@H](CO)[C@@H](O)[C@H](O)[C@H]1O (some centres undefined) was tested. Which Potency [1] did it give?
**A.** inactive

**Q.** What about the Potency [2] of the same molecule?
**A.** inactive

**Q.** Which Potency [1] does the source give for CC(C)(C)NC(=O)[C@@H](c1cccnc1)N(C(=O)c1ccco1)c1ccc(C(C)(C)C)cc1 here?
**A.** inactive

**Q.** And the Potency [2]?
**A.** inactive

**Q.** CC(C)(C)NS(=O)(=O)c1cncc(-c2cc(F)c3nc(N)nn3c2)c1 was tested. Which Potency [1] did it give?
**A.** inactive

**Q.** And the Potency [2]?
**A.** inactive

**Q.** What does the source list for CSc1ccc(C(=O)N[C@@H]2CCCC[C@@H]2NC(=O)CNC(=O)c2cc(C(F)(F)F)ccc2NC(=O)NC(C)C)cc1?
**A.** Potency [1]: inactive; Potency [2]: inactive

**Q.** For COc1cc(O)cc(C)c1C(=O)OC1C(CO)OC(OC2C(O)C(O)C(O)C(O)C2O)C(O)C1O (centres undefined), which Potency [1] is on record?
**A.** inactive

**Q.** And the Potency [2]?
**A.** inactive

**Q.** How did the Potency [1] turn out when CN(C)C/C=C/C(=O)Nc1cccc(C(=O)Nc2ccc(Nc3nccc(-c4cccnc4)n3)cc2)c1 was run?
**A.** 79.4 µM (active)

**Q.** What about the Potency [2] of the same molecule?
**A.** inactive
